From PubChem BioAssay (NCATS)
Where “and” joins values, the source holds several entries; their conditions need not be identical. Identical values can stand only once. Results filed as inconclusive are left out. Calls of active or inactive are those of the source. Unless noted, calls follow the shape of the dose curve; as a rule, active = well fitted curve in either direction with a large enough effect (not every such curve was filed as active); inconclusive = small, poorly fitted or top-dose-only effect, or another doubt; inactive = flat fitted curve, though single readings scatter.

Assays:
[1] = biological target: Lysosomal acid glucosylceramidase (Homo sapiens) (UniProt P04062); test: Glucocerebrosidase-p2 (AID 348; in the data active = potency below about 10 µM; also: potency is read from the fitted curve at half-maximal effect); settings: purified GBA, blue fluorogenic substrate, 40 min
Outline: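 Compounds titrated from 0.6 nM upwards against 0.2 nM enzyme in pH 5.9 citric acid/KH2PO4, taurocholate, tween-20; blue fluorogenic substrate 80 uM, 40 min room temperature, stopped and read Ex 365/Em 440 for AC50.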

[2] = AP1 Signaling Pathway (AID 357); settings: ME-180 AP-1-bla reporter, EGF-induced, beta-lactamase ratio, 5 h; at 7.69 µM (top of the series) unless noted;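 also: ME-180 reporter cells stimulated with EGF at its EC50 level; % is scaled to controls: 0 for no effect and ±100 for the full control effect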
Outline: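 Modulation of EGF-driven AP-1 transcription was assessed with a beta-lactamase reporter in ME-180 cells. Compound and EC50 EGF were co-incubated 5 hours at 37 °C before 2.5-hour CCF4 loading at room temperature and dual-emission reading.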

[3] = NFAT Signaling Pathway (AID 444); settings: Jurkat NFAT-bla M1, carbachol, beta-lactamase ratio, 5 h; at 7.69 µM (top of the series) unless noted;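 also: carbachol stimulus at about its EC50 of 1 µM final; % is scaled to controls: 0 for no effect and ±100 for the full control effect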
Outline: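 Read-out: CCF4 FRET ratio (460 nm/530 nm) after 1 h RT dye loading, used for %activity and AC50 from titration series. Cells: Jurkat NFAT-β-lactamase/M1 line, treated with compound plus 1 uM carbachol for 5 h, 37 °C.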

[4] = Stat Signaling Pathway (AID 446); settings: ME-180 SIE beta-lactamase reporter, IL-6 stimulated, 5 h; at 7.69 µM (top of the series) unless noted;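 also: ME-180 cervical cancer cells given 40 pM IL-6 alongside compound; SIE-controlled beta-lactamase reporter measured as 460/530 nm FRET emission ratio; % is scaled to controls: 0 for no effect and ±100 for the full control effect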
Outline: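 Reporter line: ME-180 cervical carcinoma, SIE-beta-lactamase. Treatment: compound with 40 pM IL-6, 5 hrs, 37 C, in low-serum OPTI-MEM with 10 mM HEPES pH 7.3. Detection: 460/530 nm fluorescence.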

[5] = biological target: Glucocorticoid receptor (Homo sapiens) (UniProt P04150); test: GR-GFP Redistribution (AID 450;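 active = compounds whose dose series gives a full or clear partial fitted curve of increased nuclear translocation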; also: potency is read from the fitted curve at half-maximal effect); settings: U2OS GR-GFP nuclear translocation, laser cytometry, 2 h
[6] = biological target: Glucocorticoid receptor (Homo sapiens) (UniProt P04150); test: GR-EFC Redistribution (AID 451; calls by dose curve; also: potency is read from the fitted curve at half-maximal effect); settings: CHO-K1 GR-EFC translocation, beta-gal luminescence, 2 h
Outline: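 Translocation of GR-ED fusion to nuclear EA restores b-gal, read by luminescence after 1 h room-temperature detection. Engineered CHO-K1 biosensor cells, 1,000/well, exposed 2 h at 37 C to titrations up to 46 uM final.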

[7] = biological target: Mitogen-activated protein kinase 10 (Mus musculus) (UniProt Q61831); test: JNK3 AlphaScreen Assay (AID 530); settings: JNK3 lysate, c-Jun phosphorylation; series mostly up to 11.4 µM;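 also: kinase came from lysate of stimulated human HepG2 cells; signal reports phosphorylation of biotinylated GST-cJun 1-79 at Ser73 with 10 µM ATP; % is scaled to controls: 0 for no effect and ±100 for the full control effect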
Outline: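 Compound titrations were preincubated 15 minutes at room temperature with substrate, antibody and pre-activated JNK3-containing HepG2 lysate. Reactions were started with 10 uM ATP and stopped with EDTA-containing bead buffer for AlphaScreen detection.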

[8] = biological target: 3',5'-cyclic-AMP phosphodiesterase 4B (Homo sapiens) (UniProt Q07343); test: qHTS Assay for Inhibitors of PDE-IV (AID 607; active = well fitted activation curve with a large enough effect in the main read-out, with a control signal flat, not every such curve was filed as active; also: % of control where 0% means no effect); settings: HEK293 ACTOne CNG channel cells, membrane potential fluorescence; series mostly up to 22.9 µM
Outline: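 Cell-based read-out of cAMP via a modified cyclic nucleotide-gated channel and membrane potential dye (535/590 nm) in HEK293 cells expressing PDE4 endogenously. Compounds tested up to 22.9 uM final; 100 uM RO 20-1724 reference.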

Chain of 3',5'-cyclic-AMP phosphodiesterase 4B (Homo sapiens) (Q07343 whole entry, looked up): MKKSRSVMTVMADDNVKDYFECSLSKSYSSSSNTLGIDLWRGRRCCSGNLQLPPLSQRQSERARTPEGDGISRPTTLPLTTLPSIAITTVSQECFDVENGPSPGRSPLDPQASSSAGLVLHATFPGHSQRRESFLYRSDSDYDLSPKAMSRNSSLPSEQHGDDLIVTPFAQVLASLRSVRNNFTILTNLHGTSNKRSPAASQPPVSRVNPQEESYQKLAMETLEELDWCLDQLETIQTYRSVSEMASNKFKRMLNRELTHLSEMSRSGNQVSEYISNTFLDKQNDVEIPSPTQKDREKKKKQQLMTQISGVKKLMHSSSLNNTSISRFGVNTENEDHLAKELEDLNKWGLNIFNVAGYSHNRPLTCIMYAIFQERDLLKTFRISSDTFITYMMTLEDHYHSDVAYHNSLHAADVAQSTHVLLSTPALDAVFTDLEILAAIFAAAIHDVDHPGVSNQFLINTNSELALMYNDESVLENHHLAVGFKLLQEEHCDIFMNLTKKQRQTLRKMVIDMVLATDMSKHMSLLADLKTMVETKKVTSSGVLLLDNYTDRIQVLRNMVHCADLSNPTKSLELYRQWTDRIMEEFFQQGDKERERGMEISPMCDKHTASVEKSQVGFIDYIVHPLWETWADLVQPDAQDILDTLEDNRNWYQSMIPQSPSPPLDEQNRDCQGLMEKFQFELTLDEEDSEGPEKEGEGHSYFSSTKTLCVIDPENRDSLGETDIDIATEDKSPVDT
Chain of Lysosomal acid glucosylceramidase (Homo sapiens) (P04062 whole entry, looked up): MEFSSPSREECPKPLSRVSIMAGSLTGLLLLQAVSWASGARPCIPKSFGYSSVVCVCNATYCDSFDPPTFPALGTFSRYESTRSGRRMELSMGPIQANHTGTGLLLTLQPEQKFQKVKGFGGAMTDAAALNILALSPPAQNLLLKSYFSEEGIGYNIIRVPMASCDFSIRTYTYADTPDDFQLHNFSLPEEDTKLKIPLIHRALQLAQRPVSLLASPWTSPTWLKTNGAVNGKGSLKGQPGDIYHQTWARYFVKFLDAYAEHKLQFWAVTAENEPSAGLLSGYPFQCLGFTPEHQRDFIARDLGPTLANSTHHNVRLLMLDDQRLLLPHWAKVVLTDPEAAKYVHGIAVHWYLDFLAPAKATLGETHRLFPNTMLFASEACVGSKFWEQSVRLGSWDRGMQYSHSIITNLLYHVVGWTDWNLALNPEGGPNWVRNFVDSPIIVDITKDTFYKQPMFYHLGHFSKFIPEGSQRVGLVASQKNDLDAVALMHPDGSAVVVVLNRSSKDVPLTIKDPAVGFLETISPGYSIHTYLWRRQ
Chain of Glucocorticoid receptor (Homo sapiens) (P04150 whole entry, looked up, the tested form may be a part): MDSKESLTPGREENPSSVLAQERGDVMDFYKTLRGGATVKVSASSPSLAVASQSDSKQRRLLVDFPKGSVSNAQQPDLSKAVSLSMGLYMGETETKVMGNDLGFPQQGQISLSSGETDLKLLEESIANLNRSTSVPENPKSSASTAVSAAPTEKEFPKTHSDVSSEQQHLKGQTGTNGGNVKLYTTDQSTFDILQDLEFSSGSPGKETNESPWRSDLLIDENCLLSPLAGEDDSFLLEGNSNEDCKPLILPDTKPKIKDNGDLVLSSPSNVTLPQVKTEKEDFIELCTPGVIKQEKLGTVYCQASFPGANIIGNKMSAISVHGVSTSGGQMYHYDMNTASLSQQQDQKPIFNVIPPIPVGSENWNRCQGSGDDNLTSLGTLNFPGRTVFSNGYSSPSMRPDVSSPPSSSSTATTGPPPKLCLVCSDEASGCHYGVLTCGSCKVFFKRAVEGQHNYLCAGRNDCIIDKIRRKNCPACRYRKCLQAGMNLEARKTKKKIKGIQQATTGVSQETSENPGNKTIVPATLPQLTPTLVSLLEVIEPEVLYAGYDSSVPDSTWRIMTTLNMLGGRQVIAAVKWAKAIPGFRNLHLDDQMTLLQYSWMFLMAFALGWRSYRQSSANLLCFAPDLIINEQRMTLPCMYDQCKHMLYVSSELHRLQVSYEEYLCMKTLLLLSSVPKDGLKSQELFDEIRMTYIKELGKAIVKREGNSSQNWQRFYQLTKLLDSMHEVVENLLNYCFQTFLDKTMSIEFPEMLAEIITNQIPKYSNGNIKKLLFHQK

CC(=O)Nc1cc(CN2CCCCC2)c(O)c2ncccc12
inactive: Potency [1] > 11.4 µM | activity change, negative = inhibition [2] 4.21% | activity change, negative = inhibition [3] -27.8% | activity, negative = inhibition [4] 6.71% | Potency [5] > 46 µM | Potency [6] > 9.22 µM | Potency [7] | Potency [8]

N=C(N)C(N=Nc1ccccc1)C(=N)N (stereo unspecified)
inactive: Potency [1] > 11.4 µM | activity change, negative = inhibition [2] 1.88% | activity change, negative = inhibition [3] 3.59% | activity, negative = inhibition [4] 1.6% | Potency [5] > 46 µM | Potency [6] > 9.22 µM | Potency [7] | Potency [8]

CC(=O)Nc1nc2ncc(C=O)nc2c(=O)[nH]1
inactive: Potency [1] > 11.4 µM | activity change, negative = inhibition [2] -2.43% | activity change, negative = inhibition [3] 17.3% | activity, negative = inhibition [4] 5.76% | Potency [5] > 46 µM | Potency [6] > 9.22 µM | Potency [7] | Potency [8]

CC1=NNC(=S)NCCCN2CCN(CCCNC(=S)NN=C(C)C=NNC(=S)NCCCN3CCN(CCCNC(=S)NN=C1)CC3)CC2
inactive: Potency [1] > 11.4 µM | activity change, negative = inhibition [2] 4.7% | activity change, negative = inhibition [3] 5.96% | activity, negative = inhibition [4] -0.247% | Potency [5] > 46 µM | Potency [6] > 9.22 µM | Potency [7] | Potency [8]

O=C(O)c1cccc(S(=O)(=O)NCCO)c1
inactive: Potency [1] > 11.4 µM | activity change, negative = inhibition [2] 5.38% | activity change, negative = inhibition [3] 3.24% | activity, negative = inhibition [4] -2.13% | Potency [5] > 46 µM | Potency [6] > 9.22 µM | Potency [7] | Potency [8]

O=C(O)CCC(=O)c1ccc[nH]1
inactive: Potency [1] > 11.4 µM | activity change, negative = inhibition [2] -0.936% | activity change, negative = inhibition [3] 3.55% | activity, negative = inhibition [4] 3.5% | Potency [5] > 46 µM | Potency [6] > 9.22 µM | Potency [7] | Potency [8]

Nc1nc2c(c(=O)[nH]1)CN(CCCN1CCOCC1)CN2
inactive: Potency [1] > 11.4 µM | activity change, negative = inhibition [2] 1.77% | activity change, negative = inhibition [3] 5.13% | activity, negative = inhibition [4] 12.2% | Potency [5] > 46 µM | Potency [6] > 9.22 µM | Potency [7] | Potency [8]

NNC(=O)c1ccc(OCc2nc3ccccc3[nH]2)cc1
inactive: Potency [1] > 11.4 µM | activity change, negative = inhibition [2] -12.3% | activity change, negative = inhibition [3] 13.6% | activity, negative = inhibition [4] -6.78% | Potency [5] > 46 µM | Potency [6] > 9.22 µM | Potency [7] | Potency [8]

CN(C)CCN1C(=O)CC[C@]2(C)C1=CC[C@@H]1[C@@H]2CC[C@]2(C)[C@H]1CC[C@]2(C)O
inactive: Potency [1] > 11.4 µM | activity change, negative = inhibition [2] 3.79% | activity change, negative = inhibition [3] -6.05% | activity, negative = inhibition [4] 6.79% | Potency [5] > 46 µM | Potency [6] > 9.22 µM | Potency [7] | Potency [8]

N=C(N)SCCc1ccccn1
inactive: Potency [1] > 11.4 µM | activity change, negative = inhibition [2] -8.38% and 0.949% | activity change, negative = inhibition [3] 3.85% and 12.3% | activity, negative = inhibition [4] -5.15% and -3.19% | Potency [5] > 46 µM | Potency [6] > 9.22 µM | Potency [7] | Potency [8]

NNS(=O)(=O)c1cc(C(=O)O)cc(C(=O)O)c1
inactive: Potency [1] > 11.4 µM | activity change, negative = inhibition [2] 4.57% | activity change, negative = inhibition [3] 14.9% | activity, negative = inhibition [4] 3.48% | Potency [5] > 46 µM | Potency [6] > 9.22 µM | Potency [7] | Potency [8]

O=c1c2ccccc2c2ccccc2c(=O)n1-c1cc2c3ccccc3ccc2c2ccccc12
inactive: Potency [1] > 11.4 µM | activity change, negative = inhibition [2] 13.5% | activity change, negative = inhibition [3] 2.31% | activity, negative = inhibition [4] -7.32% | Potency [5] > 46 µM | Potency [6] > 9.22 µM | Potency [7] | Potency [8]

Cc1nc2ccccc2nc1N1CCCC1
inactive: Potency [1] > 11.4 µM | activity change, negative = inhibition [2] 2.88% | activity change, negative = inhibition [3] 0.00129% | activity, negative = inhibition [4] 3.44% | Potency [5] > 46 µM | Potency [6] > 9.22 µM | Potency [7] | Potency [8]

O=C(O)C[C@@H](C(=O)O)C1c2ccccc2-c2ccccc21
inactive: Potency [1] > 11.4 µM | activity change, negative = inhibition [2] -0.496% | activity change, negative = inhibition [3] -1.69% | activity, negative = inhibition [4] -5.83% | Potency [5] > 46 µM | Potency [6] > 9.22 µM | Potency [7] | Potency [8]

[N-]=[N+]=N[C@@H]1[C@H](O)[C@H](CO)O[C@@H]1n1cnc2c(N)ncnc21
inactive: Potency [1] > 11.4 µM | activity change, negative = inhibition [2] -7.07% | activity change, negative = inhibition [3] 9.28% | activity, negative = inhibition [4] -12.3% | Potency [5] > 46 µM | Potency [6] > 9.22 µM | Potency [7] | Potency [8]

N=C(CC(=O)Nc1ccccn1)c1ccccc1
inactive: Potency [1] > 11.4 µM | activity change, negative = inhibition [2] 3.96% | activity change, negative = inhibition [3] 28.4% | activity, negative = inhibition [4] 5.02% | Potency [5] > 46 µM | Potency [6] > 9.22 µM | Potency [7] | Potency [8]

C[n+]1cccc(/C=C\c2ccc3cccc(O)c3n2)c1
inactive: Potency [1] > 11.4 µM | activity change, negative = inhibition [2] -0.115% | activity change, negative = inhibition [3] 10.1% | activity, negative = inhibition [4] 3.53% | Potency [5] > 46 µM | Potency [6] > 9.22 µM | Potency [7] | Potency [8]
